Unmarked numbers belong to inactive results. Records with an inconclusive call do not appear. Calls of active or inactive are those of the source.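 The calls were made as follows, unless noted: active = RAM network inhibition above 8.4% in each of two replicates, 3 SD over the compound average; inconclusive = above 8.4% inhibition in only one replicate; inactive = 8.4% inhibition or less in each replicate.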
Legend:
[1] = S. cerevisiae growth inhibition in permissive medium (OD615), pilot counter-assay for S. cerevisiae lifespan shortening project, permissive growth control (AID 705;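 active = growth inhibition above 25% in both replicates, a cutoff set 3 SD above the mean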); conditions: OD615, 24 h, at 10 µM, hits give high values
[2] = S. cerevisiae growth inhibition in restrictive medium, OD615, pilot screen, restrictive growth control, yeast lifespan reduction project (AID 706;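 active = growth inhibition above a set limit, 3 SD over mean compound inhibition, in both replicates, cut at about 43% in these data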;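 also: modified DeaD lifespan yeast strain shifted to restrictive glucose medium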); conditions: OD615, 48 h, at 10 µM, hits give high values
[3] = doxorubicin toxicity protection in MRP-1 cells – H69AR cells, CellTiter-Glo, duplicate, MRP-1 activator project, pilot screen (AID 807;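 active = viability increase at or above a cutoff of the median across tested compounds plus 3 SD, cut at about 8.5% in these data, passing the limit was not always enough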;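 also: compound pretreatment 18-22 h then 72 h combined with doxorubicin; 0% = doxorubicin alone and 100% = vehicle without doxorubicin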); conditions: H69AR viability with doxorubicin, CellTiter-Glo luminescence; at 10 µM; hits give high values
[4] = viability of HCT116 without oncogenic beta-catenin – human colon tumor cells, pilot screen (AID 823;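 active = cell viability at or below a set limit in both duplicate runs, the limit being the all-compound median minus 4 SD, cut at about 23% in these data, passing the limit was not always enough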;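 also: 0% = wells killed by 20 µM Hyamine and 100% = untreated DMSO cell wells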); conditions: HCT116 beta-catenin knockout viability, CellTiter-Glo, 60 h; at 10 µM; hits give low values
[5] = viability of PTEN-null HCT116 cells – cell-based, HCT116 clonal line, CellTiter-Glo, pilot screen (AID 824;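 active = viability at or below 27.92% in each of two runs, the all-compound median minus 4 SD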;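 also: 0% = 20 µM Hyamine control and 100% = vehicle cell control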); conditions: HCT116 PTEN-deleted viability, 60 h, at 10 µM, hits give low values
[6] = RAM signaling pathway blockade in yeast – S. cerevisiae, Pdr1DBD-CYC8 efflux-inhibited sensitized strain, primary screen (AID 1298);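 also: 0% = DMSO untreated cells without growth and 100% = 10 µM 1-NA-PP1 full growth; higher means more yeast growth rescued from 5-FOA killing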; conditions: S. cerevisiae cbk1-as DSE1-URA3 strain, 5-FOA growth OD615, 2 d; at 50 µM; hits give high values

Row | Structure (SMILES) | growth inhibition [1] [%] | growth inhibition [2] [%] | viability increase [3] [%] | viability [4] | viability [5] | RAM network inhibition [6] [%]
1 | CC(C)c1ccc(OC(=O)NCCO)cc1 | 4.54 | -4.21 | 0.33 | 98.9% | 104% | 4.79
2 | OC(COCC1COc2ccccc2O1)CN1CCc2ccccc2C1 (stereo unspecified) | -28.7 | -12.5 | -2.72 | 86.4% | 90.8% | 1.37
3 | CCOC(=O)N1CCC(N2C(=O)c3ccc(C(=O)Nc4ccc(F)cc4F)cc3C2=O)CC1 | -2.61 | -7.76 | -6.61 | 91.1% | 94.4% | 4.78
4 | CCOC(=O)c1c(NC(=O)c2ccc(Br)o2)sc(C)c1CC | 1.51 | -8.3 | -0.6 | 73.8% | 70.3% | 9.97
5 | CCOc1cc(-c2nc(-c3ccc(OC)cc3)no2)cc(OCC)c1OCC | -4.43 | -2.33 | -3.25 | 93.9% | 89.5% | 9.91
6 | CSc1cccc(NS(=O)(=O)c2ccc3c(c2)oc(=O)n3C)c1 | -0.15 | 7.23 | -1.75 | 85.3% | 81% | 4.49
7 | Cn1c(Cn2c(=O)sc3ccccc32)nnc1SCC(=O)Nc1ccccc1 | -7.53 | -2.15 | -1.41 | 99.5% | 98.1% | 13
8 | COc1ccc(-c2cc(C(F)(F)F)nc(S(C)(=O)=O)n2)cc1OC | -23.4 | -9.75 | -7.11 | 14.5% (active) | 48.7% | -0.26
9 | O=C1CCC(C(=O)NC2(C(=O)NC3CCCCC3)CCCCC2)N1 (stereo unspecified) | -0.36 | -2.28 | 0.85 | 99.6% | 104% | 1
10 | COc1ccc(-c2nc(-c3cccc(C(F)(F)F)c3)no2)cc1OC | -2.88 | 1.6 | -0.18 | 99% | 93.3% | 7.48
11 | Cc1ccccc1-n1c(Cn2c(=O)sc3ccccc32)nnc1SC(C)C | 5.19 | 6.75 | -0.49 | 84% | 78.4% | 6.91
12 | CC1Cn2c(nnc2-c2ccccc2O)S1 (stereo unspecified) | -13.6 | -21.9 | -1.33 | 115% | 98.2% | 5.23
13 | COc1ccccc1-c1cc(C(F)(F)F)nc(N2CCOCC2)n1 | -8.95 | -13.9 | -0.29 | 78.8% | 82.5% | 7.23
14 | Cc1cc(NC(=O)CSc2cn(CCNC(=O)c3ccc(Cl)cc3)c3ccccc23)no1 | -4.83 | -1.28 | -0.7 | 61.5% | 57.3% | 3.24
15 | CCn1c(=O)c2cc(C(=O)NCc3cccs3)sc2c2ccccc21 | -11.3 | -8.09 | -5.17 | 102% | 95.9% | 4.3
16 | FC(F)(F)c1nc(N2CCN(c3ccccc3)CC2)nc2c1CCCCC2 | -16.6 | -18.3 | -0.3 | 72.5% | 73.4% | 9.39
17 | Cn1c(=O)c2nnn(/N=C(\c3ccccc3)C3CC3)c2n(C)c1=O | -11.4 | -15 | -1.2 | 103% | 98.7% | 2.84
18 | CCOc1ccc(N(CC(=O)Nc2cccc(Cl)c2)S(=O)(=O)c2c(C)noc2C)cc1 | -14.8 | -4.69 | -7.01 | 39.2% | 45.7% | 12.6
19 | O=C(OCC1COc2ccccc2O1)c1c(F)cccc1F (stereo unspecified) | -5.97 | -0.835 | 2.01 | 93% | 95.8% | 7.73
20 | CCOc1ccc(Cn2nnc(C(=O)Nc3cc(OC)cc(OC)c3)c2N)cc1 | -2.1 | 0.885 | -5.5 | 86% | 88% | 2.46
21 | Cc1ccc(-c2nc(CSCC(=O)N3CCN(C(=O)c4ccco4)CC3)c(C)o2)cc1 | -4.69 | 14.9 | -1.03 | 76.4% | 76.5% | 6.53

Row | Structure (SMILES) | growth inhibition [1] [%] | growth inhibition [2] [%] | viability increase [3] [%] | viability [4] | viability [5] | RAM network inhibition [6] [%]
22 | O=C(Nc1c(C(=O)Nc2ccccc2)cnn1-c1ccccc1)c1ccco1 | -3.7 | -2.03 | -4.51 | 94.4% | 94.3% | 2.51
23 | CC(=O)c1cccc(NC(=O)CCS(=O)(=O)c2cccc3nonc23)c1 | -9.88 | -7.91 | -3.46 | 93.5% | 93.2% | 3.02
24 | COc1ccc(-n2c(SCC(=O)N3CCCC3)nc3c([nH]c4ccccc43)c2=O)cc1 | -20.2 | -19.5 | -3.04 | 105% | 93.7% | 1.9
25 | N#Cc1nc(-c2ccc(F)cc2)oc1NCCN1CCOCC1 | -0.47 | -8.75 | -2.06 | 96% | 92.3% | 7.83
26 | CCCOCCOC(=O)c1[nH]c2c(c1C)C(=O)CC(c1cc(OC)ccc1OC)C2 (stereo unspecified) | -12.2 | -4.79 | -4.21 | 17.3% (active) | 20.6% (active) | 8.16
27 | O=C(CSc1oc(-c2ccccc2)nc1S(=O)(=O)c1ccc(F)cc1)NCC1CCCO1 (stereo unspecified) | 4.64 | 0.925 | -3.53 | 86.3% | 89% | 2.32
28 | CCOC(=O)CNc1nc(C(C)(C)C)nc2c1nnn2Cc1ccccc1Cl | 1.73 | -3.68 | -1.19 | 78% | 76.2% | 9.74
29 | CCOc1ccc(-n2c(SCC(N)=O)nc3c([nH]c4ccccc43)c2=O)cc1 | -16.6 | 2.87 | -2.27 | 62.5% | 71.4% | 11.2
30 | Cn1c(=O)[nH]c(=O)c2c1nc(Sc1ccccc1)n2CCc1ccccc1 | -4.23 | -5.96 | -5.18 | 91.6% | 69.2% | 7.53
31 | Cc1ccc(C)c2[nH]c(=O)c(CCNC(=O)c3cc4ccccc4o3)cc12 | -2.5 | -11.6 | 1.81 | 95.4% | 91.2% | 4.18
32 | COc1ccc(-c2nc(CS(=O)CC(=O)NCc3ccc(Cl)cc3)c(C)o2)cc1 (stereo unspecified) | -11.9 | 4.36 | 0.16 | 72.4% | 79.9% | 7.34
33 | O=C(Nc1nc2c(s1)CCCC2)c1cccnc1 | -5.66 | -5.07 | 0.28 | 100% | 92.2% | 1.3
34 | COc1ccccc1CCNC(=O)CSc1nc(-c2ccco2)cc(C(F)(F)F)n1 | -13.3 | -5.15 | -1.65 | 102% | 93.7% | 6.42
35 | CS(=O)(=O)c1ccc2nc(NC(=O)Cc3ccccc3)sc2c1 | -10.9 | -4.83 | -4.98 | 91.5% | 96.3% | 3.94
36 | O=C(Cn1c(=O)oc2cc(S(=O)(=O)N3CCCCCC3)ccc21)NC1CCCCC1 | -4.92 | -8.79 | -4.28 | 101% | 93.8% | 3.25
37 | CCC(=O)N1c2ccccc2-c2nnc(SC)nc2OC1c1ccc(OC)c(OC)c1 (stereo unspecified) | -7.65 | -7.5 | -2.71 | 102% | 94.1% | 1.85
38 | Cc1ccc(OCC(=O)Nc2ccc(O)c(-c3nc4ccccc4o3)c2)cc1 | -10 | -14.9 | -7.57 | 38.8% | 54% | 2.6
39 | COc1ccc(N2CCN(C(=O)c3cc4c(-c5ccc(Cl)cc5)nn(C)c4s3)CC2)cc1 | 2.67 | -4.22 | -3.45 | 78.6% | 71.4% | 3.98
40 | c1ccc(-c2nc(CSc3nnnn3-c3ccccc3)cs2)cc1 | -8.04 | -0.095 | -2.18 | 99.5% | 93.4% | 7.98
41 | O=C(Nc1nc(-c2nc3ccccc3s2)cs1)C1COc2ccccc2O1 (stereo unspecified) | 2.93 | -0.5 | -2.5 | 96.8% | 91.3% | 2.13

Source: PubChem BioAssay
